Test results as given in PubChem BioAssay AID686979 (National Center for Advancing Translational Sciences (NCATS), 2013).
The campaign covered roughly 420,000 compounds. About 50,000 (12%) were called active. Not shown: some 26% with an inconclusive outcome. What follows is part of a selection rich in actives, with near analogues and random picks from the rest. Entries that show only a call come without a potency. A number with no mark means an inactive call. The call rests on the fitted dose curve; in most records, active means well fitted inhibition curve with a large enough effect; inconclusive means small, poorly fitted or top-dose-only effect; inactive means flat fitted curve, though single readings scatter.

test: qHTS for Inhibitors of human tyrosyl-DNA phosphodiesterase 1 (TDP1): qHTS in cells in presence of CPT; conditions: chicken DT40 Tdp1-/-;hTDP1 cells + 20 nM CPT, ATP luminescence, 48 h; series mostly up to 46.2 µM; further: nearly all actives have a fitted effect of over 55% in size
In short: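 Chicken DT40 Tdp1-/- cells complemented with human TDP1, 400 cells/well, exposed to compounds plus 20 nM camptothecin for at least 48 h at 37 C; viability read as ATP content by CellTiter-Glo luminescence.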
Potency means the concentration at half of the fitted maximal effect.

| SMILES | Potency | activity change, negative = growth inhibition |
| --- | --- | --- |
| COC(=O)c1c(NC(=O)CCCC(=O)O)sc2c1CCCCC2 | inactive |  |
| CCOc1ccc(C(=O)Nc2cccc(-c3ccc4nncn4n3)c2)cc1 | 20.6 µM (active) |  |
| Cc1ccc(CNC(=O)CCNS(=O)(=O)c2cccc3nonc23)cc1 | inactive |  |
| Cc1ccc(NC(=O)CSc2nc3c([nH]c4ccccc43)c(=O)n2-c2ccccc2)cc1Cl | 11.6 µM (active) |  |
| CC(Sc1nc2c([nH]c3ccccc32)c(=O)n1C)c1ccccc1 (configuration not stated) | 11.6 µM (active) |  |
| COc1cccc(NC(=O)CCNS(=O)(=O)c2ccc3c(c2)oc(=O)n3C)c1 | inactive |  |
| COc1ccc(-c2nc(Cn3c(=O)cc(C)c4c(C)nn(-c5ccccc5)c43)c(C)o2)cc1OC | inactive |  |
| COc1ccc2oc(=O)cc(CN3CCOCC3)c2c1 | inactive |  |
| Cc1cc(C(=O)NNC(=O)CCC2CCCCC2)c(C)o1 | inactive |  |
| O=C(O)CCC(=O)N(Cc1ccccc1)Cc1ccccc1 | inactive |  |
| COc1ccccc1C1/C(=C(/O)c2ccc(C)cc2)C(=O)C(=O)N1Cc1ccco1 (configuration not stated) | inactive |  |
| COc1ccc(C(=O)NC2CCN(C(=S)NCCc3ccccc3)CC2)cc1 | inactive |  |
| COc1ccc(NC(=O)CN2C(=O)NC(C)(c3ccccc3)C2=O)cn1 (configuration not stated) | inactive |  |
| COc1ccc(CNC(=O)CSc2n[nH]c(N)n2)cc1OC | inactive |  |
| CCn1c(=O)c2ccccc2n(CC(=O)N2CCCc3ccccc32)c1=O | inactive |  |
| COc1ccc2c(c1)C(c1cccs1)=NNC(c1cccnc1)=N2 | inactive |  |
| Cc1cc2cc(CNC(=O)c3cccs3)ccc2[nH]1 | inactive |  |
| O=C(Nc1ccc(F)cc1)C1CCCN(S(=O)(=O)c2ccc(-n3cnnn3)cc2)C1 (configuration not stated) | inactive |  |
| CC(=O)Nc1cccc([N+](=O)[O-])c1 | inactive |  |
| COC(=O)CNC(=O)c1cc(-c2ccncc2)nc2ccccc12 | inactive |  |
| O=c1c2ccccc2nnn1CSc1nc2sc3c(c2c(=O)n1CC1CCCO1)CCC3 (configuration not stated) | 16.4 µM (active) |  |
| CC(C)NC(=O)/C(C#N)=C\c1ccc(N(C)C)c(Br)c1 | inactive |  |

| SMILES | Potency | activity change, negative = growth inhibition |
| --- | --- | --- |
| Cc1ccc(CN2C(=O)CCC2C(=O)NCCCN2CCCCC2C)cc1 (configuration not stated) | inactive |  |
| CCOCCOC(=O)C1=C(C)N(C)C(=O)NC1c1ccccc1F (configuration not stated) | inactive |  |
| S=c1[nH]nc(-c2ccccc2)n1/N=C/c1c[nH]c2ccccc12 | inactive |  |
| Cn1cccc1C(=O)OCC(=O)c1ccc(Br)s1 | inactive |  |
| Cc1c(CN2CCCC(C(=O)c3cccc(Cl)c3)C2)c(=O)n(-c2ccccc2)n1C (configuration not stated) | inactive |  |
| COC[C@@H]1NS(=O)(=O)c2ccc(Br)cc2O[C@H]1c1ccccc1 | inactive |  |
| NC(=O)COc1ccccc1C(=O)NC12CC3CC(CC(C3)C1)C2 | inactive |  |
| CCCn1nnnc1NCc1ccc(CC)cc1 | inactive |  |
| CCc1ccc(CN(C)C(=O)C2CCC(=O)N(Cc3cccc(OC)c3)C2)nc1 (configuration not stated) | inactive |  |
| O=C(CN1CCN(CC(=O)Nc2ccc3c(c2)OCO3)CC1)Nc1ccc(F)cc1 | inactive |  |
| O=C(NC1CCCCC1)c1cc(C2CC2)on1 | inactive |  |
| O=C(CNC(=O)c1ccccc1F)c1ccc(Br)cc1 | inactive |  |
| CNC(=O)C1CCN(S(=O)(=O)c2c(C)noc2/C=C/c2cccc(C)c2)CC1 | inactive |  |
| CCOC(=O)c1sc(NC(=O)CSc2n[nH]c(CC)n2)nc1C | inactive |  |
| COc1ccc(CNC(=O)CN(Cc2ccccc2Cl)C(=O)c2csnn2)cc1 | inactive |  |
| CN(C)c1ccc(/C=C/c2sc3ccccc3[n+]2C)cc1 | 0.0447 µM (active) |  |
| COC(=O)c1ccccc1NC(=O)C1CC(=O)N(c2ccc(OC)cc2)C1 (configuration not stated) | inactive |  |
| CCOC(=O)c1c(NC(=O)COC(=O)c2ccc(S(=O)(=O)C(F)F)cc2)sc(C(=O)N(C)C)c1C | inactive |  |
| COC(=O)c1cc(C(=O)CSc2nc(C)cc(C)n2)ccc1O | inactive |  |
| COc1ccc(NC(=O)c2cc(=O)[nH]c3ccccc23)cc1S(=O)(=O)N1CCOCC1 | inactive |  |
| CCOc1ccc2nc(Nc3nc4ccc(NC(C)=O)cc4s3)sc2c1 | 18.4 µM (active) |  |
| CC(NC(=O)c1ccc(S(=O)(=O)Nc2ccccc2)cc1)c1ccc(S(N)(=O)=O)cc1 (configuration not stated) | inactive |  |

| SMILES | Potency | activity change, negative = growth inhibition |
| --- | --- | --- |
| Cc1ccc(-n2c(SCC(=O)Nc3ncc(Cl)cc3Cl)nc3ccccc32)cc1 | 14.6 µM (active) |  |
| CC(=O)N1CCC2(CC1)CCN(c1ccncc1)CC2 | inactive |  |
| CCC(=O)NC(NCC1CCCO1)C(Cl)(Cl)Cl (configuration not stated) | inactive |  |
| Cc1ccc(Cl)cc1N1CCN(S(=O)(=O)c2cc3[nH]c(=O)c(=O)[nH]c3cc2C)CC1 | inactive |  |
| CC1(C)C2CC=C(/C=N/NC(=O)C3CC3)C1C2 (configuration not stated) | inactive |  |
| COc1ccc(N2CCN(C(=O)CSCc3nc(-c4ccccc4Cl)oc3C)CC2)cc1 | 14.6 µM (active) |  |
| COc1cc(NC(=S)NNC(=O)CC(C)C)c(OC)cc1Cl | inactive |  |
| CS(=O)(=O)N1CCN(C(=O)c2cc3ccccc3oc2=O)CC1 | inactive |  |
| COc1ccc(/C=C(\NC(=O)c2ccccc2)C(=O)NCCN2CCOCC2)cc1OC | inactive |  |
| C[C@H](NC(=O)C1CCN(S(=O)(=O)c2ccccc2)CC1)C(=O)NCc1ccccc1 | inactive |  |
| CCc1ccccc1NC(=O)c1cnn(-c2ccc(F)cc2)c1C1CCNCC1 | inactive |  |
| O=C(O)c1cccc(S(=O)(=O)Nc2ccc(O)cc2Sc2nc3ccccc3s2)c1 | inactive |  |
| Cc1ccc2c(c1)-c1c(cnn1CC(=O)Nc1ccccc1C#N)CO2 | inactive |  |
| O=c1[nH]c(CSc2ncc(-c3ccc(F)cc3)n2Cc2ccco2)nc2ccccc12 | 18.4 µM (active) |  |
| O=C(NCC(c1cccnc1)N1CCc2ccccc21)c1cccc(C(F)(F)F)c1 (configuration not stated) | 16.4 µM (active) |  |
| CC1(C)CC(N(Cc2ccccc2)C(=O)Cc2ccccc2)CCO1 (configuration not stated) | inactive |  |
| CC1(C)CC(=O)C=C(N2CCCC2)C1 | inactive |  |
| C[n+]1cc(-c2ccccc2)oc1-c1ccccc1 | inactive |  |
| C/C(=N\Nc1ccc(S(N)(=O)=O)cc1[N+](=O)[O-])c1cccs1 | inactive |  |
| CC1(Cc2ccccc2C#N)C(=O)Nc2ccc(-c3ccc4[nH]ccc4c3)cc21 (configuration not stated) | 1.46 µM (active) |  |
| O=C(O)C1=C/C(=C/C=[N+]2c3cc(O)c(O[C@H]4OC(CO)[C@@H](O)[C@@H](O)[C@@H]4O)cc3C[C@@H]2C(=O)[O-])C[C@H](C(=O)O)N1 (some centres not stated) | inactive |  |
| Cc1ccccc1NC(=O)CCOc1ccccc1 | inactive |  |

| SMILES | Potency | activity change, negative = growth inhibition |
| --- | --- | --- |
| CC(C)Oc1ccc(Cc2n[nH]c(=S)n2Cc2ccccc2)cc1Cl | inactive |  |
| Cc1ccc(CN(C)C[C@@H]2OCc3cnnn3CCCC(=O)N([C@@H](C)CO)C[C@H]2C)cc1 | inactive |  |
| COCCNC(=O)CCCN1C(=O)c2ccccc2Sc2ncccc21 | inactive |  |
| COc1cc(OC)c(C(=O)NNC(=O)c2ccccc2-n2cccc2)cc1OC | inactive |  |
| Cc1ccc(CNC(=O)Nc2nnc([C@H]3C[C@H](O)[C@@H](CO)O3)s2)cc1 | inactive |  |
| CC(=O)c1cc(-c2ccccc2)n(CC(=O)NC2CCCCC2)c1C | inactive |  |
| COC(=O)c1ccc(CNC(=O)c2ccc(S(=O)(=O)N3CCCCCC3)cc2)cc1 | inactive |  |
| Cc1ccc(/C=N/NC(=O)Cn2nc(C)c(Br)c2C)o1 | inactive |  |
| COc1c(C=O)c(CCN(C)C(=O)c2ccc(F)cc2)cc2c1OCO2 | inactive |  |
| Cc1ccc(-n2cnc3ncnc(-c4ccccc4)c32)cc1 | inactive |  |
| CN(C(=O)CCN1C(=O)/C(=C/c2ccccc2F)SC1=S)C1CCS(=O)(=O)C1 (configuration not stated) | inactive |  |
| CC[C@]12c3[nH]c4cc(CCC(=O)N(C)C)ccc4c3CCN1C(=O)[C@@H](CC(=O)NCCCn1ccnc1)C[C@@H]2C(=O)N1CCN(C(=O)C2CC2)CC1 | inactive |  |
| C/C(=N/NC(=S)Nc1ccccc1)c1ccc2c(c1)OCO2 | 0.82 µM (active) |  |
| NS(=O)(=O)c1ccc(CCNC(=O)CN2C(=O)c3ccccc3S2(=O)=O)cc1 | inactive |  |
| COc1cccc(C2Nc3cccc4cccc(c34)N2)c1 | inactive |  |
| CCNS(=O)(=O)c1ccc(CCC(=O)N2CCN(c3cc(Cl)ccc3C)CC2)cc1 | 13 µM (active) |  |
| COc1ccccc1-c1ccc(C(=O)N(C)C(C)c2ccon2)c(N2CCN(c3ccccc3F)CC2)n1 (configuration not stated) |  | 15.9% [at 9.04 µM] |
| COc1ccccc1C(=O)N/C(=C/c1ccc2c(c1)OCO2)C(=O)Nc1cccc(C(=O)O)c1 | inactive |  |
| O=C(CCC1CCCC1)N=C1SC2CS(=O)(=O)CC2N1Cc1ccccc1 (configuration not stated) | inactive |  |
| N/C(=N\OC(=O)c1ccc2c(c1)OCO2)c1ccc(Br)cc1 | inactive |  |
| COc1ccc(NC(=O)CCNS(=O)(=O)c2ccc3c(c2)c(=O)n(C)c(=O)n3C)cc1OC | inactive |  |
| COc1ccc(Cc2nc3ccc(C(=O)NCc4ccc(OC)cc4OC)cc3o2)cc1 | 16.4 µM (active) |  |

| SMILES | Potency | activity change, negative = growth inhibition |
| --- | --- | --- |
| CCOC(=O)Cn1nnnc1C | inactive |  |
| CCN(C(=O)Nc1cccc2ccccc12)c1ccccc1 | 23.1 µM (active) |  |
| CN(Cc1ccccc1)c1ccc(/C=C/c2ccnc3ccccc23)cc1 | 12.6 µM (active) |  |
| CN(c1ccccc1)S(=O)(=O)c1ccc(Cl)c(C(=O)OCC(=O)N2CCOCC2)c1 | inactive |  |
| COc1ccc(CCNC(=O)C(=O)NCC2OCCN2S(=O)(=O)c2ccc(F)cc2)cc1OC (configuration not stated) | inactive |  |
| Cc1nc2ccc(NC(=S)N3CCC(C)CC3)cc2nc1C | inactive |  |
| CC(=O)c1cccc(NC(=O)COc2ccc(S(=O)(=O)N3CCOCC3)cc2)c1 | inactive |  |
| C/C(COc1ccccc1)=N\NC(=O)c1nnn(-c2nonc2N)c1-c1ccc(C)cc1 | inactive |  |
| CCOC(=O)c1cccc(NS(=O)(=O)c2cn(C)c(C)n2)c1 | inactive |  |
| CC(C)C(C(=O)NCc1ccco1)N(CC1CCCO1)C(=O)CNS(=O)(=O)c1ccc(F)cc1 (configuration not stated) | inactive |  |
| O=C(c1ccc2c(c1)C(=O)N(Cc1ccncc1)C2=O)N1CCN(S(=O)(=O)c2ccc(OC(F)(F)F)cc2)CC1 | inactive |  |
| O=C(NCc1ccc2c(c1)OCO2)c1ccc2c(c1)C(=O)N(CC1CCCO1)C2=O (configuration not stated) | inactive |  |
| CCc1ccc(S(=O)(=O)Nc2ccc(C)c(NS(C)(=O)=O)c2)cc1 | inactive |  |
| CCc1ccccc1NC(=S)Nc1cc(OC)c(NC(=O)C(C)C)cc1OC | inactive |  |
| CC(CNC(=O)c1nnc(Cc2cccc(F)c2)o1)c1ccccc1 (configuration not stated) | inactive |  |
| CSc1nc(-c2ccccc2Cl)nc2c1Cc1c(CO)cnc(C)c1O2 | 14.6 µM (active) |  |
| CCOC(=O)c1c(C)oc2nc(C)nc(N3CCN(c4ccc(OC)cc4)CC3)c12 | 7.31 µM (active) |  |
| CCc1nc2ccc(C(=O)N3CCN(c4cccc(Cl)c4)CC3)cc2nc1CC | inactive |  |
| Cc1cccc(C)c1NC(=O)C(Cl)C(=O)c1ccccc1 (configuration not stated) | 5.17 µM (active) |  |
